# According to PMC9426499:
# Biological target: ParRC(pCW3) (Clostridium perfringens plasmid pCW3, UniProt Q1PLJ8 1-87)
# Assay: SPR; high values mean tight binding
# Settings: protein: recombinant; tags: C-terminal His6; chain copies: 4; label: 3' 20-nt overhang of comp strand annealed to immobilized 5'-biotin ReDCaT linker; dsDNA, one strand shown
row,Sequence,binding signal [RU]
1,AATTTTACATAATAGAAAGGATTGATAAAA,3.1
2,ATTTTACGGAAAATGCTTGATTTAGATTGA,9.2
3,AAAAAACATCACAATTTTACATAATAGAAA,311
4,ACAATTTTACATAATAGAAAGGATTGATAA,4.3
5,AAAATGAAAAAAACATCACAATTTTACGGA,250
6,ACAATTTTACGTAATTTAGATTTTGCAAGT,48.4
7,AATTAAAAACATCACAATTTTACGTAATGA,256
8,TTTTGCAAGTAAAAAACATCACAATTTTAC,217
9,GTAATTTAGATTTTGCAAGTAAAAAACATC,42.6
10,ATCACAATTTTACGTAATGACAGTTTGTTG,54.7
11,CATAAACATCACAATTTTACGTAATTTAGA,348
12,AAACATCACAATTTTACGGAAAATGCTTGA,282
13,AATATAAAAACATAAACATCACAATTTTAC,155
